Cav3 T inh: human Cav3.2 channel inhibition, primary screen. O95180. Cav3.2-expressing cells, Fluo-4 calcium fluorescence FDSS; active compounds read low. B-score at 10 µM. 4% of 100,000 active;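 active = single-dose well whose peak fluorescence ratio is a statistical outlier from its plate by either plate-standardised score or position-corrected B-score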
CYP2C19 act: increases human CYP2C19 enzyme activity; 96,000 tested, under 10 active; activation factor at 5 µM; P33261; recombinant CYP2C19, luciferin-H EGE luminescence; active compounds read high; 0 = fully inhibited enzyme, 1 = untreated enzyme;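 active = activation factor of at least 2 at 5 µM in the primary screen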;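 note: 0 = wells with 2.5 mM tranylcypromine and 1 = vehicle-only wells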
CYP2C9 inh: inhibitors of human CYP2C9; P11712; CYP2C9 Supersomes, luciferin-H conversion, luminescence; inhibition, % at 5 µM; 20% of 96,000 active; AID 777;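 active = blocking of liver enzyme CYP2C9 beyond about 50% at 5 µM, limit read from the data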
Target sequence (P11712 whole entry, looked up): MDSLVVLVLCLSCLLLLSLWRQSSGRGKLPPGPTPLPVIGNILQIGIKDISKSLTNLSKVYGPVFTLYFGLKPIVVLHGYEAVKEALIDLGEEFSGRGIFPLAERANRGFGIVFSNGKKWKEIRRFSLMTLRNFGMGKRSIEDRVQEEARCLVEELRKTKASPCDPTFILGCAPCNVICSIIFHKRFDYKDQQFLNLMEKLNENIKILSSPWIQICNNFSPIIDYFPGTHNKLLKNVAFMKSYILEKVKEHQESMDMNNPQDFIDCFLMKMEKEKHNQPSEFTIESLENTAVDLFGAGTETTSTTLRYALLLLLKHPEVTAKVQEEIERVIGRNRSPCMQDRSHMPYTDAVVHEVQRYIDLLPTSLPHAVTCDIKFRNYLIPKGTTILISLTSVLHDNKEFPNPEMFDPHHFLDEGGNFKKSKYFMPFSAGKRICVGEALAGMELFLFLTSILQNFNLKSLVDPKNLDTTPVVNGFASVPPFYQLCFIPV
CYP2C9 activ: CYP2C9 (human) activation; P11712; recombinant CYP2C9, luciferin-H conversion, luminescence; active compounds read high; factor 1 = untreated enzyme, 0 = blocked; activation factor at 5 µM; 1.4% of 96,000 active; AID 1024;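 active = activation factor of 2 or more for CYP2C9 at a 5 µM dose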;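 note: 0 = sulfaphenazole-blocked wells and 1 = vehicle-only wells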
CYP2C19 inh: inhibitors of human CYP2C19; CYP2C19 Supersomes, luciferin-H EGE luminescence, 30 min; inhibition, % at 5 µM; 21% of 96,000 active;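 active = CYP2C19 inhibition above a set limit at 5 µM in the primary screen, cut at about 50% in these data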;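 note: plate controls were negative control wells for no effect and 2.5 mM tranylcypromine positive control for full effect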
Active calls of the source: *; . = no result shown. Compounds with a hit are over-represented: about 27% of the library has one in this group of screens.

SMILES	Cav3 T inh	CYP2C19 act	CYP2C9 inh	CYP2C9 activ	CYP2C19 inh
Cn1nc([N+](=O)[O-])nc1Sc1nnc(-c2ccccc2)o1	0.18	0.8	52*	0.5	19
CCOC(=O)c1ccc(-n2cncn2)nc1	0.1	0.6	4	1	42
CSCCC(NS(=O)(=O)c1ccc(Cl)cc1)C(=O)OCC(=O)NC12CC3CC(CC(C3)C1)C2 (stereo not drawn)	-0.098	0.8	61*	0.4	25
CCOC(=O)N1CCN(C(=O)Nc2ccc(Cl)cc2Cl)CC1	0.34	0.6	2	1	44
O=C(Nc1ccc(F)cc1)c1ccccc1F	0.0097	1	-19	1.2	1
O=C(c1ccccc1C(=O)N1CCN(c2ccccc2)CC1)N1CCN(c2ccccc2)CC1	-0.72	0.7	70*	0.3	32
COc1ccccc1-c1cc(N)n[nH]1	0.17	1.1	-3	1	-7
Cc1ccc(OS(=O)(=O)c2ccccc2)c(/C=N/N=C2\NC(=O)C(C)S2)c1 (stereo not drawn)	0.023	.	.	.	.
O=C(CSc1nc(Cc2ccccc2)nc2ccccc12)Nc1nc2c(s1)CCCC2	-4.8*	0.2	93*	0.1	85*
CCOC(=O)C1C(=O)N(C(=O)c2ccc(OC)cc2)CC1c1ccccc1 (stereo not drawn)	0.15	0.9	9	0.9	13
CNc1nc(SCc2ccccc2)nc(N2CCOCC2)n1	-1.1	0.3	47	0.5	69*
CN(C1CCCCC1)S(=O)(=O)c1ccc(S(=O)(=O)N2CCN(C(=O)c3ccccc3F)CC2)cc1	0.0076	0.9	4	1	8
CC(C)(C)OC(=O)N1CCC(C(=O)N[C@@H](Cc2ccccc2)C(=O)O)CC1	-1.4	1.2	9	0.9	-17
Brc1ccccc1-c1nnc(COc2cccc3cccnc23)o1	0.32	0.1	-187	2.9*	91*
Nc1c(NCc2ccccc2F)c(=O)[nH]c(=O)n1Cc1ccccc1	-0.67	0.4	75*	0.3	63*
O=C1/C(=C\c2ccc3c(c2)OCO3)CCC/C1=C/c1ccc2c(c1)OCO2	.	0.9	-15	1.2	10
COC(=O)c1cccc(NC(=O)c2cccs2)c1C	0.3	0.5	8	0.9	52*
Cc1ccc(C)c(N2CCN(C(=O)C3CCCN(S(=O)(=O)c4c(C)noc4C)C3)CC2)c1 (stereo not drawn)	-1.8	0.3	93*	0.1	74*
COc1cccc(C2CC(c3ccccc3C)n3nc(N)nc3N2)c1 (stereo not drawn)	0.3	0.6	6	0.9	36
CCNC(=O)CN(Cc1ccccc1)S(=O)(=O)c1ccccc1	0.14	0.6	38	0.6	42
CCC(C)(C)n1nnnc1C(c1ccc2ncccc2c1)N1CCCC(C)C1 (stereo not drawn)	-2.1	.	.	.	.
CCn1c(=O)cc(SCC(=O)Nc2cc(OC)c(OC)c(OC)c2)c2ccccc21	-0.28	0.2	-188	2.9*	77*
CC1CCN(c2nc3c(c(=O)[nH]c(=O)n3C)n2Cc2ccccc2)CC1	-0.7	0.8	17	0.8	22
O=C(CN(C1CCCCC1)S(=O)(=O)c1ccc(Cl)cc1)NCc1ccncc1	-0.11	0.1	82*	0.2	94*
O=C(CNC1=NCCC1)c1ccc2c(c1)OCCO2	-0.28	1	2	1	-3
SMILES	Cav3 T inh	CYP2C19 act	CYP2C9 inh	CYP2C9 activ	CYP2C19 inh
Fc1ccc(Cn2nnnc2C(c2ccc(Cl)cc2)N2CCSCC2)cc1 (stereo not drawn)	-7.1*	0.1	69*	0.3	94*
C=CCOc1ccc(CNc2nccs2)cc1OCC	-1.4	.	.	.	.
CCOC(=O)CSC1=NC(=O)CS1	0.3	0.9	4	1	5
CSc1ncccc1C(=O)OCC(=O)NC(=O)NCCC(C)C	-1.6	0.8	-22	1.2	16
Cc1ccc(C)n1-n1c(C)nc2scc(-c3ccccc3)c2c1=O	-6.9*	0.3	74*	0.3	72*
O=C(CCCOc1ccc(Cl)cc1)NCC1CCCO1 (stereo not drawn)	0.18	0.9	-8	1.1	9
COc1ccc(NC(=O)CSc2nnc(Cc3cccn3C)n2CCc2ccccc2)c(OC)c1	-2.1	0.3	47	0.5	75*
COc1ccc2c(=O)c3c(=O)n(Cc4ccco4)c(C4CCCCC4)nc3oc2c1	.	0.5	26	0.7	53*
C[C@]1(C(=O)NCc2cc(F)cc(C(F)(F)F)c2)C=C[C@@H](Cc2ccccc2)N1C(=O)c1ccccc1	-2.7	.	.	.	.
COc1ccc(C(N)CCc2ccco2)cc1 (stereo not drawn)	0.31	0.7	14	0.9	30
COc1ccc(C2C(C(=O)N3CCN(c4ccccc4)CC3)c3ccccc3C(=O)N2C)cc1 (stereo not drawn)	-0.19	.	.	.	.
CC1(C)Cc2ccccc2-c2n[nH]c(=S)n21	.	0.7	53*	0.5	26
O=C(NC(NC(=O)c1ccccc1)c1ccccc1)c1ccccc1	-0.19	0.9	4	1	8
CCC(C)NC(=O)C1CCN(S(=O)(=O)N2CCCC2)CC1 (stereo not drawn)	0.85	1.1	0	1	-5
CCOc1ccc(-c2cn(CCC#N)cn2)cc1	-0.063	0.3	41	0.6	65*
Cc1sc2ncnc(OCC(=O)N3CCN(S(=O)(=O)c4ccc(Cl)cc4)CC3)c2c1C	-1.5	0.3	83*	0.2	75*
C(=N\c1nc2ccccc2n1Cc1ccccc1)/c1cccs1	0.43	0.9	36	0.6	7
CC(NC(=O)OCc1ccccc1)C(=O)N1CC(O)CC1C(=O)O (stereo not drawn)	-0.055	1.2	-16	1.2	-16
Clc1ccc(Cc2noc(-c3cccs3)n2)cc1	-0.055	0.9	6	0.9	11
Cc1[nH]nc2c1C(c1ccc(OC(=O)c3ccco3)cc1)C(C#N)=C(N)O2 (stereo not drawn)	-0.41	0.6	58*	0.4	44
Cc1cccc(NC(=O)C2CCCN2S(=O)(=O)c2cccc3cccnc23)c1 (stereo not drawn)	-0.17	0.7	70*	0.3	27
CCCCN(C(=O)NC(=O)Nc1ccccc1C)S(C)(=O)=O	-1.2	0.7	53*	0.5	27
N=c1c2c3c(sc2nc2n1CCC2)CCCC3	-0.035	1.2	-6	1.1	-18
O=C(c1ccc(Cl)cc1Cl)c1ncc(C(F)(F)F)cc1Cl	0.75	0.5	22	0.8	53*
Cc1ccc(CN2C(=O)c3ccccc3C2C(=O)NCc2cccnc2)cc1 (stereo not drawn)	1.8	0.3	51*	0.5	71*
COc1cccc(-c2cc(C(=O)N3CCN(c4ncccn4)CC3)c3ccccc3n2)c1	.	0.3	96*	0	73*
CN(C)S(=O)(=O)c1cccc(NC(=S)Nc2ccc(Cl)cc2Cl)c1	.	0.3	67*	0.3	71*
Cc1ccc2cc(C)c3nnc(SCC(=O)Nc4nc5c(s4)CCCC5)n3c2c1	-1.6	0.4	61*	0.4	57*

Screening results deposited in PubChem BioAssay by several laboratories.
